{"source": "PubChem BioAssay (NCATS)", "key": {"CP305": {"tested_on": "CP305", "experiment": "qHTS profiling for inhibitors of Plasmodium falciparum proliferation (AID 504749); note: nearly all actives have a fitted effect of over 60% in size; note: potency is the fitted concentration of half-maximal effect", "details": "P. falciparum in erythrocytes, SYBR Green DNA, 72 h; series mostly up to 28.7 µM", "how_it_was_run": "(§1)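 Parasite proliferation within erythrocytes, 72 h exposure. Endpoint: SYBR Green I fluorescence after overnight lysis at room temperature. Controls: 0.29 uM artemisinin, DMSO.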"}, "CP315": {"tested_on": "CP315", "experiment": "qHTS profiling for inhibitors of Plasmodium falciparum proliferation (AID 504749)", "details": "P. falciparum in erythrocytes, SYBR Green DNA, 72 h; series mostly up to 28.7 µM", "how_it_was_run": "as §1"}, "CP325": {"tested_on": "CP325", "experiment": "qHTS profiling for inhibitors of Plasmodium falciparum proliferation (AID 504749)", "details": "P. falciparum in erythrocytes, SYBR Green DNA, 72 h; series mostly up to 28.7 µM", "how_it_was_run": "as §1"}, "CP329": {"tested_on": "CP329", "experiment": "qHTS profiling for inhibitors of Plasmodium falciparum proliferation (AID 504749)", "details": "P. falciparum in erythrocytes, SYBR Green DNA, 72 h; series mostly up to 28.7 µM", "how_it_was_run": "as §1"}, "CP335": {"tested_on": "CP335", "experiment": "qHTS profiling for inhibitors of Plasmodium falciparum proliferation (AID 504749)", "details": "P. falciparum in erythrocytes, SYBR Green DNA, 72 h; series mostly up to 28.7 µM", "how_it_was_run": "as §1"}, "DFO2036": {"tested_on": "DFO2036", "experiment": "qHTS profiling for inhibitors of Plasmodium falciparum proliferation (AID 504749)", "details": "P. falciparum in erythrocytes, SYBR Green DNA, 72 h; series mostly up to 28.7 µM", "how_it_was_run": "as §1"}, "Dd2": {"tested_on": "Dd2", "experiment": "qHTS profiling for inhibitors of Plasmodium falciparum proliferation (AID 504749)", "details": "P. falciparum in erythrocytes, SYBR Green DNA, 72 h; series mostly up to 28.7 µM", "how_it_was_run": "as §1"}, "FAB9": {"tested_on": "FAB9", "experiment": "qHTS profiling for inhibitors of Plasmodium falciparum proliferation (AID 504749)", "details": "P. falciparum in erythrocytes, SYBR Green DNA, 72 h; series mostly up to 28.7 µM", "how_it_was_run": "as §1"}, "GB4": {"tested_on": "GB4", "experiment": "qHTS profiling for inhibitors of Plasmodium falciparum proliferation (AID 504749)", "details": "P. falciparum in erythrocytes, SYBR Green DNA, 72 h; series mostly up to 28.7 µM", "how_it_was_run": "as §1"}, "JCK": {"tested_on": "JCK", "experiment": "qHTS profiling for inhibitors of Plasmodium falciparum proliferation (AID 504749)", "details": "P. falciparum in erythrocytes, SYBR Green DNA, 72 h; series mostly up to 28.7 µM", "how_it_was_run": "as §1"}, "PC15": {"tested_on": "PC15", "experiment": "qHTS profiling for inhibitors of Plasmodium falciparum proliferation (AID 504749)", "details": "P. falciparum in erythrocytes, SYBR Green DNA, 72 h; series mostly up to 28.7 µM", "how_it_was_run": "as §1"}, "PC49": {"tested_on": "PC49", "experiment": "qHTS profiling for inhibitors of Plasmodium falciparum proliferation (AID 504749)", "details": "P. falciparum in erythrocytes, SYBR Green DNA, 72 h; series mostly up to 28.7 µM", "how_it_was_run": "as §1"}, "SC27B": {"tested_on": "SC27B", "experiment": "qHTS profiling for inhibitors of Plasmodium falciparum proliferation (AID 504749)", "details": "P. falciparum in erythrocytes, SYBR Green DNA, 72 h; series mostly up to 28.7 µM", "how_it_was_run": "as §1"}, "W2": {"tested_on": "W2", "experiment": "qHTS profiling for inhibitors of Plasmodium falciparum proliferation (AID 504749)", "details": "P. falciparum in erythrocytes, SYBR Green DNA, 72 h; series mostly up to 28.7 µM", "how_it_was_run": "as §1"}, "[1]": {"target": "Glutathione peroxidase 1 (Homo sapiens) (UniProt P07203)", "sequence (P07203 whole entry, looked up)": "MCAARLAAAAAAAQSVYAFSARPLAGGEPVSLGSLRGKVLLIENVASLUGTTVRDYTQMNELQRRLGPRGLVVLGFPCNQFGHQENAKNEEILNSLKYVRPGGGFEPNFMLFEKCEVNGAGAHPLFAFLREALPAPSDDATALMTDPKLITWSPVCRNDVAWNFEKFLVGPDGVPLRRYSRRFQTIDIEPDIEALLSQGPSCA", "experiment": "Primary qHTS Assay for Inhibitors of Recombinant Selenoprotein Glutathione Peroxidase 1 (GPX1) (AID 1845191)", "how_it_was_run": "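Recombinant GPX1 (10 nM final) was preincubated with compound for 30 min at room temperature, then reacted with 1 mM GSH, 0.5 mM CHP, 0.5 mM NADPH and 100 nM glutathione reductase; NADPH fluorescence (340/450 nm) was read at 0 and 15 min.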"}, "[2]": {"target": "Phospholipid hydroperoxide glutathione peroxidase GPX4 (Homo sapiens) (UniProt P36969)", "sequence (P36969 whole entry, looked up)": "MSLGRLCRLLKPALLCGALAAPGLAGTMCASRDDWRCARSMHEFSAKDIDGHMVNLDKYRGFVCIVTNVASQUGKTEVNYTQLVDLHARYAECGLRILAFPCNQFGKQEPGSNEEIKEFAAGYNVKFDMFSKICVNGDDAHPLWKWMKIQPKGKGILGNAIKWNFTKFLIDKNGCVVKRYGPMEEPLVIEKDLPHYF", "experiment": "Primary qHTS Assay for Inhibitors of Recombinant Selenoprotein Glutathione Peroxidase 4 (GPX4) (AID 1845192)", "how_it_was_run": "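GR-coupled readout: 100 nM GR, 1 mM GSH, 0.5 mM NADPH; NADPH fluorescence (ex 340/em 450 nm) read at t=0 and after 15 min RT. GPX4 200 nM, preincubated 30 min with compound; substrate 0.5 mM CHP.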"}, "[3]": {"experiment": "qHTS drug screen for cell cycle checkpoint inhibitors in PARPi-resistant BRCA-mutant ovarian cancer cell lines. (AID 1963452; calls by dose curve)", "details": "PEO1/OlaR viability, CellTiter-Glo luminescence, 96 h, stronger effect = lower value", "how_it_was_run": "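PEO1, PEO4 and PEO1/OlaR ovarian cancer cells, 600 per well, exposed 96 h at 37C to a dilution series. Viability read by CellTiter-Glo luminescence, normalized to DMSO and empty wells; activity summarized as Z-AUC.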"}}, "note": "Inconclusive results are not listed. Where a call stands in place of a potency, no number is given. Calls of active or inactive are those of the source. Unless noted, calls come from the whole dose curve; as a rule, active = well fitted inhibition curve with a large enough effect; inconclusive = small, poorly fitted or top-dose-only effect; inactive = flat fitted curve, though single readings scatter."}
{"smiles": "O=NCc1ccc([N+](=O)[O-])o1", "values": [{"measurement": "Potency", "setting": "CP305", "value": "inactive"}, {"measurement": "Potency", "setting": "CP315", "value": "inactive"}, {"measurement": "Potency", "setting": "CP325", "value": "inactive"}, {"measurement": "Potency", "setting": "CP329", "value": "inactive"}, {"measurement": "Potency", "setting": "CP335", "value": "inactive"}, {"measurement": "Potency", "setting": "DFO2036", "value": "inactive"}, {"measurement": "Potency", "setting": "Dd2", "value": "inactive"}, {"measurement": "Potency", "setting": "FAB9", "value": "inactive"}, {"measurement": "Potency", "setting": "GB4", "value": "13.5 µM (active)"}, {"measurement": "Potency", "setting": "JCK", "value": "inactive"}, {"measurement": "Potency", "setting": "PC15", "value": "inactive"}, {"measurement": "Potency", "setting": "PC49", "value": "inactive"}, {"measurement": "Potency", "setting": "SC27B", "value": "inactive"}, {"measurement": "Potency", "setting": "W2", "value": "6.01 µM (active)"}]}
{"smiles": "C/C(O)=C(\\C#N)C(=O)Nc1ccc(C(F)(F)F)cc1", "values": [{"measurement": "Potency", "setting": "[1]", "value": "inactive"}, {"measurement": "Potency", "setting": "[2]", "value": "inactive"}, {"measurement": "Z-AUC", "setting": "[3]", "value": "-1.06 (inactive)"}, {"measurement": "Z-AUC", "setting": "[3]; measured here: PEO1 parental Z-AUC", "value": 0.703}, {"measurement": "Z-AUC", "setting": "[3]; measured here: PEO4 Z-AUC", "value": -0.074}]}
